Laboratory results: PubChem BioAssay (EPA / NIEHS)
Calls of active or inactive are those of the source. How the source made its calls: active means hit-call score of the fitted dose curve at least 0.9, where 1 is the maximum; inactive means score below 0.9.

Key:
[1] = ATG_E_Box_CIS: Attagene CIS-FACTORIAL HepG2 Assay for human Enhancer Box (E-box) (AID 2282936); conditions: HepG2 E-box cis-reporter transcription, actives raise or lower the signal
How it was run: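 First, HepG2 cells receive multiple cis-regulated reporter constructs by transient transfection. Next, chemicals are applied for 24 h. Finally, reporter mRNA is quantified via RT-PCR and capillary electrophoresis, with DMSO as baseline.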

[2] = ATG_M_61_CIS: Attagene CIS-FACTORIAL HepG2 Assay for M61 Transcription Factor (Internal Marker) (AID 2282937); conditions: HepG2 Attagene CIS-FACTORIAL M61 internal marker reporter; actives raise or lower the signal
How it was run: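 Background-control endpoint: HepG2 cells with cis-regulated reporter constructs, 24 h exposure, reporter mRNA detected via fluorescent primer extension and capillary electrophoresis; values from bidirectional fitting with DMSO baseline.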

[3] = ATG_EGR_CIS: Attagene CIS-FACTORIAL HepG2 Assay for human Early Growth Response 1 (EGR1) (AID 2282938); conditions: HepG2 Attagene CIS-FACTORIAL EGR reporter mRNA; actives raise or lower the signal
How it was run: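 Endpoint derived by bidirectional fitting versus DMSO vehicle. Method: cis-promoter reporter units transfected into HepG2, 24 h dosing, RNA isolation, RT-PCR with 6-FAM primer extension and HpaI digestion, then capillary electrophoresis fluorescence detection.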

[4] = ATG_M_19_CIS: Attagene CIS-FACTORIAL HepG2 Assay for M19 Transcription Factor (Internal Marker) (AID 2282939); conditions: HepG2 Attagene CIS-FACTORIAL M19 internal marker reporter; actives raise or lower the signal
How it was run: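 HepG2, MRTU transient transfection, 24 h dosing. Total RNA → RT-PCR → 6-FAM primer extension → HpaI digest → CE fluorescence. Bidirectional curve fit, DMSO negative control.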

[5] = ATG_ERE_CIS: Attagene CIS-FACTORIAL HepG2 Assay for Estrogen Response Element (ERE) (AID 2282940); conditions: HepG2 ERE cis-reporter, Attagene RNA transcript; actives raise or lower the signal
How it was run: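 After a 24 h chemical treatment, RNA from reporter-transfected HepG2 cells is reverse-transcribed, PCR-amplified and fluorescently labelled. Fragments separated by capillary electrophoresis give reporter signal; DMSO serves as negative control.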

[6] = ATG_Ets_CIS: Attagene CIS-FACTORIAL HepG2 Assay for human Erythroblast Transformation Specific (ETS) (AID 2282941); conditions: HepG2 ETS cis-reporter transcription, actives raise or lower the signal
How it was run: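 After transient cis-reporter transfection, HepG2 cells receive test chemical for 24 h. Reporter mRNA levels, measured by RT-PCR and capillary electrophoresis fluorescence, are analysed bidirectionally relative to the DMSO baseline.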

[7] = biological target: Hepatocyte nuclear factor 3-beta (Homo sapiens) (UniProt Q9Y261); assay: ATG_FoxA2_CIS: Attagene CIS-FACTORIAL HepG2 Assay for human Forkhead box A2 (FOXA2) (AID 2282942); conditions: HepG2 cis-reporter transcription factor activity, 24 h; actives raise or lower the signal
How it was run: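 Measured: reporter mRNA induction or loss in HepG2 transiently carrying multiple cis-regulated reporter units, 24 h after dosing. Quantified by RT-PCR plus capillary electrophoresis, normalised to DMSO.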

[8] = ATG_FoxO_CIS: Attagene CIS-FACTORIAL HepG2 Assay for human Forkhead box O (FoxO) (AID 2282943); conditions: HepG2 Attagene cis-reporter, FoxO element, mRNA; actives raise or lower the signal
How it was run: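 HepG2 cells transiently transfected with cis-element-driven reporter units report endogenous FoxO activity. After 24 h chemical exposure, reporter mRNA quantified by RT-PCR, fluorescent labeling, HpaI digestion and capillary electrophoresis; bidirectional fit versus DMSO.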

[9] = ATG_GATA_CIS: Attagene CIS-FACTORIAL HepG2 Assay for human GATA Binding Protein (AID 2282944); conditions: HepG2 GATA cis-element reporter, Attagene multiplex mRNA; actives raise or lower the signal
How it was run: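 Cells: HepG2, transiently transfected with cis-regulated reporter transcription units. Exposure: 24 h. Detection: RT-PCR plus capillary electrophoresis of FAM-labeled fragments. Analysis: bidirectional, DMSO as baseline.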

[10] = ATG_GLI_CIS: Attagene CIS-FACTORIAL HepG2 Assay for human Zinc Finger Protein GLI1 (AID 2282945); conditions: HepG2, Attagene cis-factorial reporter mRNA, GLI element; actives raise or lower the signal
How it was run: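 Transiently transfected HepG2 cells report endogenous transcription factor activity via cis-element-driven reporter units. After 24 h compound exposure, reporter mRNA was measured by RT-PCR with capillary electrophoresis; bidirectional fitting against DMSO baseline.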

Measured: AC50

Sequence of Hepatocyte nuclear factor 3-beta (Homo sapiens) (Q9Y261 whole entry, looked up): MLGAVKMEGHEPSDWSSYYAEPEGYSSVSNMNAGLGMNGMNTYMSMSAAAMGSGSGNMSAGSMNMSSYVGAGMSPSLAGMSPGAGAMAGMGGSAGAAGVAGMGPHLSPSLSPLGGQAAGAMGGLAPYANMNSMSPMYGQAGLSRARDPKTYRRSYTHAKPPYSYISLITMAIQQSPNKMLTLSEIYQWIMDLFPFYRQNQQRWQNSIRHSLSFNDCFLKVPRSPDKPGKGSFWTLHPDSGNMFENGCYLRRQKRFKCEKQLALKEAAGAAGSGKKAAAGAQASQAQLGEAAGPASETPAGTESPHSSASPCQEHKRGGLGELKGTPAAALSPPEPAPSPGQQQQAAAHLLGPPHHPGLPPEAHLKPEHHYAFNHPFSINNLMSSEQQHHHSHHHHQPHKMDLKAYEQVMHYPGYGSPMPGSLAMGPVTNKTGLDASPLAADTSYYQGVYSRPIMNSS

CC(C)=CCC/C(C)=C\C#N
inactive: all assays above

COc1ccc(NC(C)=O)cc1N
inactive: all assays above

OC1CCCCCCCCCCC1
active: [5] 26.4 µM
inactive: all other assays above

CCOc1nc(F)cc2nc(S(=O)(=O)Nc3c(Cl)cccc3C(=O)OC)nn12
inactive: all assays above

O=C(O)CCCCCCCCCC(=O)O
active: [5] 22 µM
inactive: all other assays above

Nc1ccc(Oc2ccc(N)c(N)c2)cc1
inactive: all assays above

CC(=O)Oc1ccc(C)cc1
inactive: all assays above

C/C=C\C/C=C/CCCCCCCCOC(C)=O
active: [3] 100 µM
inactive: all other assays above

CC(=O)Nc1ccc2c(c1)Cc1cc(NC(C)=O)ccc1-2
inactive: all assays above

CCC(C)(C)C1CCCCC1OC(C)=O (stereo not given)
inactive: all assays above

COC(F)(F)C(F)(C(F)(F)F)C(F)(F)F
inactive: all assays above

OCCNCc1ccccc1
inactive: all assays above

CCC(CC)C(=O)O
inactive: all assays above

Cn1c([N+](=O)[O-])cnc1COC(N)=O
inactive: all assays above

Cc1ccc(N/N=c2\c(=O)cc/c(=N/Nc3ccc(S(=O)(=O)O)cc3)c2=O)c(C)c1
active: [5] 100 µM
inactive: all other assays above

Nc1ncn([C@@H]2O[C@H](CO)[C@@H](O)[C@H]2O)c(=O)n1
active: [1] 27.5 µM | [6] 39.5 µM
inactive: all other assays above

N=c1ccn2c(n1)O[C@H]1[C@H](O)[C@@H](CO)O[C@H]12
inactive: all assays above

CC(C)(C)C(=O)CCc1ccc(Cl)cc1
active: [5] 30.2 µM
inactive: all other assays above

NC(=O)OCC(COC(N)=O)c1ccccc1
inactive: all assays above
